KB-3-1 cytotox: qHTS assay for MDR1-selective chemotherapeutics: Primary screen using the parental adenocarcinoma cell KB-3-1 | Potency, µM (top dose mostly 46.1 µM), most hits filed as cytotoxic | actives 1.4% (n = 400,000) | KB-3-1 viability, CellTiter-Glo ATP luminescence, 72 h; further: on the % scale 0 is the no-effect control and ±100 the full control effect; nearly all actives have a fitted effect of over 60% in size
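Using CellTiter-Glo luminescence, growth of non-resistant KB-3-1 adenocarcinoma cells is assessed 72 h after pin-tool compound addition at 37 °C. Normalized responses across the concentration series yield fitted curves.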
KB-V1 cytotox: qHTS assay for MDR1-selective chemotherapeutics: Primary screen using the drug-selected MDR subline cells KB-V1 | Potency, µM (doses to about 46.1 µM), hits mostly cytotoxic | KB-V1 MDR cells viability, CellTiter-Glo, 72 h | actives 3.4% (n = 400,000); further: on the % scale 0 is the no-effect control and ±100 the full control effect; nearly all actives have a fitted effect of over 60% in size
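Drug-selected KB-V1 cells, grown in DMEM lacking phenol red with 10% FBS, receive compound titrations; after three days at 37 degrees C, surviving cell ATP is quantified by CellTiter-Glo luminescence and responses normalized and curve-fitted.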
MCF10A rerep: A quantitative high throughput screen for small molecules that induce DNA re-replication in MCF 10a normal breast cells | actives 2.9% (n = 350,000) | Potency, µM (doses to about 46.1 µM), without a hit: at the top dose activity, positive = re-replication, usual class: activators | MCF 10A DNA re-replication, Hoechst nuclear intensity, 48 h; further: % of control where 0% means no effect; nearly all actives have a fitted effect of over 50% in size
SW480 rerep: A quantitative high throughput screen for small molecules that induce DNA re-replication in SW480 colon adenocarcinoma cells; SW480 DNA re-replication, Hoechst DNA content imaging, 48 h; actives 1.8% (n = 340,000); Potency, µM (top dose mostly 46.1 µM), for inactives: at the highest dose re-replication activation, actives largely listed as activators; AID 624297, 2012; further: % of control where 0% means no effect; nearly all actives have a fitted effect of over 55% in size
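Quantitative HTS format with DMSO vehicle controls; 48 hr drug incubation at 37 C, then 40 min Hoechst staining and scanning imager measurement at 405 nm excitation.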
HT1080 IDH1KD tx: qHTS for induction of synthetic lethality in tumor cells producing 2HG: qHTS for the HT-1080-IDH1KD cell line; HT-1080 IDH1 knockdown viability, ATP luminescence, 48 h; Potency, µM (highest dose often 46.1 µM), for the others: top-dose activity, negative = toxicity, hits mostly cytotoxic; actives 2% (n = 360,000); AID 686971, 2013;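 further: 0% = DMSO wells and -100% = cell-free medium wells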
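HT-1080-IDH1KD cells (IDH1 knocked down), 750/well in RPMI with 5% FBS, treated with compound 48 h at 37 degrees C. Viability by CellTiter-Glo luminescence, normalised to DMSO and no-cell wells; concentration-response curves classed.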
HT1080NT lethal: qHTS for induction of synthetic lethality in tumor cells producing 2HG: qHTS for the HT-1080-NT fibrosarcoma cell line; Potency, µM (top dose mostly 46.1 µM), for inactives: at the top dose activity, negative = less viability, actives largely listed as cytotoxic; AID 686970, 2013; actives 1.6% (n = 360,000); HT-1080-NT fibrosarcoma viability, CellTiter-Glo ATP luminescence, 48 h;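 further: NT is the 2HG producing partner of a matched IDH1 knockdown line; 0% = DMSO-treated cells and -100% = media-only wells without cells; nearly all actives have a fitted effect of over 55% in size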
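750 cells/well, RPMI + 5% FBS; 2 h settle, compound pin-transfer, 48 h at 37 degrees C. CellTiter-Glo 10 min RT, luminescence. Normalized to DMSO and media-only wells.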
Starred values were filed as active, the others as inactive; i = inactive; ? = inconclusive; / = no result given. This is a sample that favours compounds with a hit; in the whole collection about 8% have one here. The call rests on the fitted dose curve; in most records, active means well fitted curve in the direction sought with a large enough effect; inconclusive means small, poorly fitted or top-dose-only effect, or another doubt; inactive means no such curve, though single readings can be large; an effect the other way counts as inactive or inconclusive. Potency means the concentration at half of the fitted maximal effect.

SMILES	KB-3-1 cytotox	KB-V1 cytotox	MCF10A rerep	SW480 rerep	HT1080 IDH1KD tx	HT1080NT lethal
CCc1ccc2nc(SCC(=O)N3CC(=O)Nc4ccccc43)c(C#N)cc2c1	5.2µM*	6.5µM*	8.2µM*	?	5.8µM*	?
c1ccc(-c2cn3c(n2)-c2ccccc2C3)cc1	?	10µM*	12%	-3%	?	?
Cc1ccc(S(=O)(=O)Nc2c(C)nn(C)c2C)cc1	i	i	-5%	-4%	-5%	7%
CCOC(=O)C1CCCN(c2nc3c(C)cccn3c(=O)c2/C=C(\C#N)C(=O)NCc2ccco2)C1 (configuration not stated)	i	i	1%	?	12%	14%
Cc1cccc(C(=O)NNC(=O)c2cc3cc4ccccc4nc3s2)c1	i	i	4%	?	21µM*	?
COc1ccc(C(c2nnnn2Cc2ccccc2)N2CCN(C(=O)c3ccco3)CC2)cc1 (configuration not stated)	i	i	0%	2%	-2%	4%
O=c1cnnc(N/N=C/c2ccccn2)[nH]1	?	i	?	?	1.3µM*	?
CCOc1ccc(C(=O)CCN2CCCCCC2)cc1	?	i	3.3µM*	?	?	?
COc1ccc2c(COC(=O)c3cccc(S(=O)(=O)NCC(C)C)c3)cc(=O)oc2c1	i	i	?	-38%	-23%	-21%
CCOC(=O)C1=C(C)NC(=S)N(C(C)=O)C1c1ccc(OC)c(OC)c1 (configuration not stated)	i	i	?	-2%	?	?
Cc1ccc(N(CCCCN2C(=O)c3ccccc3C2=O)C(=O)c2cccc([N+](=O)[O-])c2)cc1	i	18µM*	20%	9%	-19%	-9%
CC1(C(=O)Nc2ccc(Cl)cc2)Cc2c(-c3cccc(C(N)=O)c3)ccnc2O1 (configuration not stated)	?	?	/	/	4.6µM*	?
COc1cccc(-c2nnc(NC(=O)c3ccco3)s2)c1	i	i	-4%	-6%	13%	16%
Cc1ccccc1OCC(=O)Nc1ccc(N2CCN(C(=O)c3ccco3)CC2)cc1	?	7.3µM*	0%	-2%	-8%	?
Cc1cc(C(=O)CCl)c(C)n1-c1cccc(S(=O)(=O)N2CCOCC2)c1	i	16µM*	?	16%	?	23µM*
CN(CCc1ccccc1)C(=O)c1ccc(NC(=O)Cc2ccc(NC(=O)C3CCCN(C(=O)C4CC4)C3)cc2)cc1 (configuration not stated)	?	?	-16%	18µM*	-2%	-14%
COc1cccc(OCCNc2cc(N3CCOCC3)ccc2[N+](=O)[O-])c1	i	9.2µM*	?	7%	-25%	-26%
CC(=O)Nc1ccc(C(=O)N2CCc3cc4c(cc3C2C)OCCCO4)cc1 (configuration not stated)	i	i	0%	1%	-12%	-5%
Cc1ccc(CNC(=O)Cc2ccc(Br)cc2)cc1	?	?	6.5µM*	?	8.2µM*	23µM*
CCOc1cc(C(=O)Nc2ccc(S(=O)(=O)NC3=NCCCCC3)cc2)cc(OCC)c1OCC	i	i	15%	-73%	-10%	-1%
CCC1=C(c2ccc(C)cc2)S(=O)(=O)N=C1N1CCC(C(=O)NCc2ccc(C)cc2)CC1	i	i	/	/	/	/
O=C(NC1CCCC1)c1ccc(Cl)s1	i	i	1%	21%	-2%	11%
